Hits are enriched below; roughly 19% of the tested compounds scored in any of these assays.
DT40 TDP1 CPT = growth inhibition of DT40 Tdp1-/-;hTDP1 cells with camptothecin (screen for TDP1 inhibitors); chicken DT40 Tdp1-/-;hTDP1 cells + 20 nM CPT, ATP luminescence, 48 h; Potency, µM (doses to about 46.2 µM), inactives show top-dose activity change, negative = growth inhibition, usual class: inhibitors; hit rate 12% among 420,000; AID 686979; note: nearly all actives have a fitted effect of over 55% in size
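Chicken DT40 Tdp1-/- cells stably complemented with human TDP1 were seeded at 400 cells/well in medium containing 20 nM camptothecin, exposed to pin-transferred compounds, and grown at 37 °C for at least 48 hr. Viability was read as ATP luminescence.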
VP16 counter = Gal4-VP16 reporter inhibition counter-screen; Drosophila S2 Gal4-VP16 UAS-luciferase, luminescence, 20 h; Potency, µM (top dose mostly 53.6 µM), without a hit: at the highest dose activity, negative = inhibition, actives largely listed as inhibitors; hit rate 3.5% among 310,000;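 note: Gal4-VP16 expression switched on by copper sulfate through the metallothionein promoter; nearly all actives have a fitted effect of over 50% in size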
TDP1 inh = inhibitors of human tyrosyl-DNA phosphodiesterase TDP1; Q9NUW8; recombinant TDP1, AlphaScreen DNA substrate cleavage; Potency, µM (titrated, usually from 130 µM), inactives show at the highest dose activity change, negative = inhibition, most hits filed as inhibitors; hit rate 0.28% among 350,000; AID 485290; note: nearly all actives have a fitted effect of over 40% in size
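E. coli-derived human Tdp1, 1 nM final. Cpd preinc 15 min RT; substrate 15 nM final, 5 min RT; AS bead mix 10 ug/ml final, 10 min RT. Signal loss = tyrosine-FITC cleavage. No-enzyme wells = max signal.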
DT40 TDP1 no CPT = qHTS for Inhibitors of human tyrosyl-DNA phosphodiesterase 1 (TDP1): qHTS in cells in absence of CPT; hit rate 15% among 420,000; Potency, µM (series often up to 46.2 µM), without a hit: at the highest dose activity change, negative = growth inhibition, hits mostly inhibitors; AID 686978, 2013; DT40 Tdp1-/- hTDP1 cells, no CPT, ATP luminescence, 48 h; note: nearly all actives have a fitted effect of over 55% in size
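Seeded 400 DT40-hTDP1 cells/well (vehicle DMSO, no 20 nM CPT); pinned compounds; ≥48 hr at 37 °C; CellTiter-Glo luminescence as viability measure.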
RORg inh = inhibitors of mouse ROR gamma transcriptional activity; P51450; Potency, µM (series often up to 53.6 µM), inactives show at the top dose activity change, negative = inhibition, usual class: inhibitors; hit rate 5.4% among 310,000; Drosophila S2 Gal4-RORgamma UAS-luciferase reporter, 20 h; note: nearly all actives have a fitted effect of over 60% in size
Target sequence (P51450 whole entry, looked up, the tested form may be a part): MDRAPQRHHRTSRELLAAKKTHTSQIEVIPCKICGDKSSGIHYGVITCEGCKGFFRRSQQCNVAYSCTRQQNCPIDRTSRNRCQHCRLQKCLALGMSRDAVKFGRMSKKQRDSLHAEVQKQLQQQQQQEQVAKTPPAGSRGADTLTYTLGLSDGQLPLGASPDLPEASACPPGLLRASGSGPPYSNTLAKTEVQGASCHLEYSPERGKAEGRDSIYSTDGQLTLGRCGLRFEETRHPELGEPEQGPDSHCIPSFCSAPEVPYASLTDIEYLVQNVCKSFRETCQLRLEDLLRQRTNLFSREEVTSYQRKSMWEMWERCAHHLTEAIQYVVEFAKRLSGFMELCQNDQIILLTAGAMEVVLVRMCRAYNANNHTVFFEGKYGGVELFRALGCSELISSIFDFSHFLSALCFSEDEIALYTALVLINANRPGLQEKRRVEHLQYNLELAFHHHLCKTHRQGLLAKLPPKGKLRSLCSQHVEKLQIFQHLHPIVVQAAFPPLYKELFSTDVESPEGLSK
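In this cell-based reporter format, copper sulfate (700 uM final) drives Gal4–ROR gamma fusion expression from a metallothionein promoter in Drosophila Schneider cells; compounds preincubated 1 hr, reporter read after 20 hr at ambient temperature.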
* marks the source's active call; other numbers are inactive results; [ ] = another dose, or the depositor's remark. Calls come from the whole dose curve; as a rule, active = well fitted curve in the direction sought with a large enough effect; inconclusive = small, poorly fitted or top-dose-only effect, or another doubt; inactive = no such curve, though single readings can be large; an effect the other way counts as inactive or inconclusive. % is set by controls: 0 for no effect and ±100 for the full control effect; potency is the fitted concentration of half-maximal effect.

What do the screens show for `Cc1cccc(CNC(=O)c2ccc(NC(=O)N3CCSc4ccccc43)cc2)c1`?
DT40 TDP1 CPT: 16.4µM*; TDP1 inh: -2.5%; DT40 TDP1 no CPT: 9.2µM*

How did O=C(COC(=O)CC1CC2CCC1C2)Nc1ccccc1Cl (stereo not given) do in these assays?
DT40 TDP1 CPT: -24.1%; DT40 TDP1 no CPT: inconclusive

What do the screens show for `Cc1ccc(OCC(=O)c2cc(C)n(-c3ccccc3)c2C)c([N+](=O)[O-])n1`?
DT40 TDP1 CPT: inconclusive; VP16 counter: inconclusive; TDP1 inh: 10.8%; DT40 TDP1 no CPT: 14.6µM*; RORg inh: -66.1%

How did CCCCNC(=O)CCCn1c(=O)c2ccccc2n(Cc2ccccc2C)c1=O do in these assays?
DT40 TDP1 CPT: inconclusive; TDP1 inh: 5.5%; DT40 TDP1 no CPT: 20.6µM*

How did O=C(COc1ccc(Cl)cc1)N1CCN(C(=O)c2cccc(F)c2)CC1 do in these assays?
DT40 TDP1 CPT: -15.9%; VP16 counter: -11.0%; TDP1 inh: 2.3%; DT40 TDP1 no CPT: -3.1%; RORg inh: inconclusive

What do the screens show for `CCOP(=O)(c1ccccc1)c1nc(-c2ccccc2Cl)oc1N1CCCCC1` (stereo not given)?
DT40 TDP1 CPT: inconclusive; VP16 counter: inconclusive; TDP1 inh: 0.0%; DT40 TDP1 no CPT: inconclusive; RORg inh: inconclusive

What do the screens show for `Cc1cc(C)c2ccc(/C=N/O)nc2c1O`?
DT40 TDP1 CPT: -20.6%; VP16 counter: 6.31µM*; DT40 TDP1 no CPT: -28.6%; RORg inh: 3.16µM*

Results for COc1ccc(C(=O)N(C)Cc2ccccc2)cc1Br ?
VP16 counter: -19.0%; TDP1 inh: -0.6%; RORg inh: inconclusive

How did O=C(/C=C/c1ccc2c(c1)OCO2)N1CCOCC1 do in these assays?
DT40 TDP1 CPT: -11.0%; VP16 counter: 1.8%; TDP1 inh: 5.3%; DT40 TDP1 no CPT: -5.5%; RORg inh: 7.2%

How did CC(=O)OCC=C1CCC2C3CCC4=CC(=O)CCC4(C)C3C(O)CC12C (stereo not given) do in these assays?
DT40 TDP1 CPT: 11.6µM*; DT40 TDP1 no CPT: 11.6µM*

How did COc1ccccc1C(=O)O[C@H]1[C@H](Cc2ccccc2)NS(=O)(=O)[C@H]2C[C@@H]3C=C[C@]12O3 do in these assays?
DT40 TDP1 CPT: -27.9%; TDP1 inh: 0.7%; DT40 TDP1 no CPT: 6.7%

What do the screens show for `Cc1onc(-c2ccccc2)c1C(=O)Nc1ccc(S(=O)(=O)N2CCOCC2)cc1`?
DT40 TDP1 CPT: inconclusive; VP16 counter: 1.8%; TDP1 inh: -12.3%; DT40 TDP1 no CPT: 23.1µM*; RORg inh: -43.9%

How did COc1ccc(SCC(Cc2ccccc2)N2CCN(C)CCC2=O)cc1 (stereo not given) do in these assays?
VP16 counter: 0.0%; TDP1 inh: 13.8%; RORg inh: 5.1%

Results for Fc1cc2[nH]cnc2cc1Cl ?
DT40 TDP1 CPT: 5.5%; VP16 counter: -2.8%; TDP1 inh: 2.7%; DT40 TDP1 no CPT: 1.84µM*; RORg inh: -3.5%

What do the screens show for `COc1ccccc1NC(=S)NNC(=O)c1ccccc1Br`?
DT40 TDP1 CPT: 16.4µM*; VP16 counter: 2.2%; TDP1 inh: 9.3%; DT40 TDP1 no CPT: 13µM*; RORg inh: inconclusive

What do the screens show for `CNC(=O)c1[nH]cnc1C(=O)Nc1cccc(C)c1`?
DT40 TDP1 CPT: -0.9%; TDP1 inh: 0.5%; DT40 TDP1 no CPT: 1.9%

Results for O=C(NCc1ccc(F)cc1)C1CCN(S(=O)(=O)c2ccc3c(c2)OCCCO3)CC1 ?
DT40 TDP1 CPT: inconclusive; VP16 counter: -2.0%; TDP1 inh: 2.6%; DT40 TDP1 no CPT: inconclusive; RORg inh: 8.0%

What do the screens show for `Cc1cccc(C(=O)Nc2ccc(C(=O)N3CCCCC3C)cc2)c1` (stereo not given)?
DT40 TDP1 CPT: -16.7%; VP16 counter: 12.6%; TDP1 inh: 3.7%; DT40 TDP1 no CPT: -29.1%; RORg inh: 43.2%

What do the screens show for `CCOc1cc(NC(=S)NCCCOC)c(OCC)cc1NC(=O)c1cccs1`?
DT40 TDP1 CPT: -17.9%; VP16 counter: inconclusive; TDP1 inh: 8.1%; DT40 TDP1 no CPT: -9.2%; RORg inh: 14.1µM*

What do the screens show for `CCCCN1C(=O)C(CC(=O)NCCN2CCOCC2)CC(C(=O)N2CCCCCC2)=C1C` (stereo not given)?
DT40 TDP1 CPT: -18.9%; DT40 TDP1 no CPT: -4.9%

What do the screens show for `Cc1nc(C)c(C(=O)N2CCCC(C(=O)c3ccc(Cl)cc3C)C2)s1` (stereo not given)?
DT40 TDP1 CPT: 18.4µM*; VP16 counter: -19.9%; TDP1 inh: 4.7%; DT40 TDP1 no CPT: inconclusive; RORg inh: inconclusive

What do the screens show for `CCCc1cc(=O)oc2c(C)c(OCC(=O)c3ccc(N4CCCC4)cc3)ccc12`?
DT40 TDP1 CPT: inconclusive; VP16 counter: 0.2%; TDP1 inh: 0.9%; DT40 TDP1 no CPT: 18.4µM*; RORg inh: 8.9%

How did Cc1ccsc1/C=N/NC(=O)c1cccnc1 do in these assays?
DT40 TDP1 CPT: -7.0%; VP16 counter: 12.6µM*; TDP1 inh: 1.2%; DT40 TDP1 no CPT: -1.1%; RORg inh: inconclusive

Results for Clc1ccc(-c2nc(NCCN3CCOCC3)c3ccccc3n2)cc1 ?
DT40 TDP1 CPT: inconclusive; VP16 counter: -0.6%; TDP1 inh: 2.0%; DT40 TDP1 no CPT: inconclusive; RORg inh: 18.6%

What do the screens show for `CC1=C(C(=O)N2CCCCCC2)CC(CC(=O)NCC2CCCCC2)C(=O)N1Cc1ccc(F)cc1` (stereo not given)?
DT40 TDP1 CPT: 23.1µM*; DT40 TDP1 no CPT: inconclusive

How did O=C(NN=C1CCCCCC1)c1ccc(Cl)s1 do in these assays?
DT40 TDP1 CPT: -5.0%; VP16 counter: 12.6µM*; TDP1 inh: 3.2%[56.1 µM]; DT40 TDP1 no CPT: 3.4%; RORg inh: inconclusive

What do the screens show for `Cc1cc(C(C)(C)C)nc2[nH]n(-c3ccccc3)c(=O)c12`?
DT40 TDP1 CPT: -8.1%; VP16 counter: -10.1%; TDP1 inh: 5.6%; DT40 TDP1 no CPT: -25.3%; RORg inh: 34.5%

Results for CCOc1ccc(S(=O)(=O)N2CCC(C(=O)N3CCN(c4ccccc4F)CC3)CC2)cc1C ?
DT40 TDP1 CPT: 23.1µM*; VP16 counter: -7.4%; TDP1 inh: -4.1%; DT40 TDP1 no CPT: 29.1µM*; RORg inh: 21.9%
